Shown are actives, neighbours in structure and some others; about 3.4% of the full set was active somewhere.
GPR151 ag: activates the human receptor GPR151. Q8TDV0. actives 1% (n = 650,000). AID 1508602. activation, % at 11.2 µM. PathHunter beta-arrestin GPR151 cells, luminescence; in the data active means activation above about 4.9%
Target sequence (Q8TDV0 whole entry, looked up): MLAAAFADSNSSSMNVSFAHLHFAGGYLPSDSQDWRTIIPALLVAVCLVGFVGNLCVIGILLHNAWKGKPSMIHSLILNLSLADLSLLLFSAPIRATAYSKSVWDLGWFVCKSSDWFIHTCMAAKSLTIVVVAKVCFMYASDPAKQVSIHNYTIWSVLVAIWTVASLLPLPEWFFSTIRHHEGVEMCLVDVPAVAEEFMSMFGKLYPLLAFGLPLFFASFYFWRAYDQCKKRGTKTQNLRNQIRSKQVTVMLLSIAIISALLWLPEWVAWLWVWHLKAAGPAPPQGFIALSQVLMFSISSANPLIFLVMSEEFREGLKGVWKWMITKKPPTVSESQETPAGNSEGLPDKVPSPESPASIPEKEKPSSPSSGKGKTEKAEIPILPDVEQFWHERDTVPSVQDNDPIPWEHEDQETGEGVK
TEAD-YAP block: TEAD-YAP interaction inhibition; HEK-TIYL cells, TEAD-Gal4/YAP UAS-luciferase luminescence; inhibition, % at 9.12 µM; actives 1.4% (n = 640,000); AID 1259422; in the data active means inhibition above about 32%
MITF inh: human MITF inhibition, primary screen; O75030; AlphaScreen MITF homodimerization, bead proximity signal; inhibition, % at 2.6 µM; actives 0.91% (n = 650,000); in the data active means inhibition above about 50%
FBW7 activator: human FBW7 E3 ligase activation, primary screen. Q969H0. AlphaScreen FBW7–phospho-cyclin E peptide binding, activator screen. normalized activity (activation), % at 26.1 µM. actives 0.13% (n = 650,000). AID 1259310; in the data active means normalized activity above about 1.9%;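 further: purified mutant Fbw7 with reduced substrate affinity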
GPR151 confirm: confirmation of human GPR151 activators | shares compounds with GPR151 ag | 6,700 tested, under 10 active | GPR151 PathHunter beta-arrestin cells, luminescence, 90 min; % of EA-reagent control over plate median | activation, % at 11.2 µM | AID 1508609;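 active means mean percent activation across replicates above the confirmation screen cutoff of 4.91%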
GPR119 counter: GPR119 activation, counter-screen for GPR151 activators; shares compounds with GPR151 ag; GPR119 PathHunter beta-arrestin cells, luminescence, 90 min; 0 = compound-well median, 100 = enzyme-acceptor control; activation, % at 11.2 µM; actives 0.3% (n = 6,700); AID 1508611;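 active means mean percent activation in the counterscreen above 29.09%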;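 further: counterscreen on off-target GPR119 to flag nonselective hits from the GPR151 activator screen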
Each line names hits and unclear results; the compound was inactive in the other large screens (follow-up assays come after a bar, where shown).

Cc1noc(C(=O)Nc2c(C)nn(Cc3ccccc3)c2C)c1Cl	GPR151 ag 5.3 | GPR151 confirm inactive | GPR119 counter inactive
Cc1ccc(CN2C(=O)/C(=C/C(=O)NCc3ccco3)Sc3ccccc32)cc1	none
Cc1nn2c(NCCCO)c3c(nc2c1-c1ccc(F)cc1)CCC3	none
CC(=O)c1cccc(NC(=O)C(C)NS(=O)(=O)c2ccc(F)cc2)c1 (centres undefined)	GPR151 ag 6.3 | GPR151 confirm inactive | GPR119 counter inactive
Cn1c(SCC(=O)Nc2ccc(Br)cc2)nnc1-c1ccc(N)cc1	GPR151 ag 5.3 | GPR151 confirm inactive | GPR119 counter inactive
COc1cc2c(cc1OC)C(COc1ccc(F)cc1)N(C(=O)/C=C/c1cc(OC)c(OC)c(OC)c1)CC2 (centres undefined)	GPR151 ag 6.3 | GPR151 confirm inactive | GPR119 counter inactive
C/C(=N\NC(=O)Cn1nnc(-c2ccccc2)n1)c1nonc1C	GPR151 ag 16 | GPR151 confirm inactive | GPR119 counter inactive
COc1ccc(/C=N\NC(=O)COc2c(C)cccc2C)cc1OC	GPR151 ag 9.9 | GPR151 confirm inactive | GPR119 counter inactive
C=CCn1c(SCC(=O)Nc2sc3c(c2C(=O)OCC)CCCCC3)nc2sc(-c3ccccc3)cc2c1=O	GPR151 ag 6.3 | GPR151 confirm inactive | GPR119 counter inactive
CCOc1cc(C=C2C(=O)c3ccccc3C2=O)ccc1OC(C)=O	GPR151 ag 10.2 | GPR151 confirm inactive | GPR119 counter inactive
Cc1ccoc1C(=O)NCCNC(=O)c1occc1C	none
COc1ccc(NC(=O)C2CCN(c3nnc(N4CCCC4=O)s3)CC2)cc1	GPR151 ag 6.3 | GPR151 confirm inactive | GPR119 counter inactive
COC(=O)Cn1nnc2c(cnn2-c2ccccc2)c1=O	none
COc1ccc(-c2noc(NCc3ccccc3)n2)cc1OC	none
O=c1nc2n(c3ccsc13)CC(O)=C2c1nc2ccccc2s1	none
COc1ccccc1NC(=O)COc1ccc(Br)cc1	none
CCOC(=O)C(C(=O)NCc1ccccc1)C1CCCCC1 (centres undefined)	GPR151 ag 5.9 | GPR151 confirm inactive | GPR119 counter inactive
Cc1nc(-c2ccc(S(=O)(=O)N3CCOCC3)cc2)cs1	GPR151 ag 8.6 | GPR151 confirm inactive | GPR119 counter inactive
Cc1ccccc1Cn1cc(C=C2C(=O)N(C)C(=O)N(C)C2=O)c2ccccc21	none
COc1cccc(CN2CCOCC2)c1	none
Clc1cccc(CN2CCN(c3nc4nonc4nc3NC3CC3)CC2)c1	GPR151 ag 11 | GPR151 confirm inactive | GPR119 counter inactive
C[C@@H]1NC(=O)[C@@H]2C[C@H](NC(=O)Nc3cccc4ccccc34)CN2C1=O	none
Cn1c(SCc2ccccc2)nnc1C1CCCN1C(=O)c1ccc2c(c1)OCO2 (centres undefined)	GPR151 ag 5.9 | GPR151 confirm inactive | GPR119 counter inactive
CC(C)N1CCN(Cc2cccn2-c2cccnc2)CC1CCO (centres undefined)	none
CC(=O)Nc1ccc(OC(=O)N2CCC(C)CC2)cc1	GPR151 ag 5.3 | GPR151 confirm inactive | GPR119 counter inactive
Cn1cccc1C(=O)OCC(=O)N(Cc1ccccc1)C(C)(C)C	none
Cc1ccnc(SCc2cc(=O)c(OC(=O)c3cccc(Br)c3)co2)n1	none
Cc1cc2c(cc1C)C(c1cc([N+](=O)[O-])ccc1Cl)CC(=O)N2 (centres undefined)	GPR151 ag 5.0 | GPR151 confirm inactive | GPR119 counter inactive
O=C(NCc1ccncc1)c1ccc(OC2CCN(C3CCSCC3)CC2)cc1	none
O=[N+]([O-])c1cccc(Cl)c1N1CCN(S(=O)(=O)Cc2ccccc2)CC1	none
CC1CCCN(C(=O)NC2(C(F)(F)F)Oc3ccccc3O2)C1 (centres undefined)	GPR151 ag 5.7 | GPR151 confirm inactive | GPR119 counter inactive
Cc1ccc(C2(C(=O)N3CCC4(CC3)NC(=O)c3ccccc3O4)CC2)cc1	GPR151 ag 5.6 | GPR151 confirm inactive | GPR119 counter inactive
O=C(NCc1cccc(Cl)c1)C1CCN(Cc2cccnc2)CC1	none
COc1cc(=O)n2c(c1C(=O)NCc1ccsc1)CCN(C(=O)c1nonc1C)CC2	GPR151 ag 10 | GPR151 confirm inactive | GPR119 counter inactive
COc1ccc(C(=O)OCCCOC(=O)c2ccc(OC)cc2OC)c(OC)c1	GPR151 ag 5.9 | GPR151 confirm inactive | GPR119 counter inactive
O=C(Cn1nnc(-c2ccccc2NC(=O)C2CC2)n1)Nc1ccccc1	none
COC(=O)c1ccccc1NC(=O)COc1ccc(C=O)cc1	GPR151 ag 8.0 | GPR151 confirm inactive | GPR119 counter inactive
Cc1sc2ncnc(Sc3nnc4ccccn34)c2c1C	none
Cc1ccc(CN2CCN(Cc3nc4ccccc4n3C)CC2CCO)cc1 (centres undefined)	GPR151 ag 18.7 | GPR151 confirm inactive | GPR119 counter inactive
Cc1cc(N2C(=O)C3C4CC(c5ccccc5)C(C4)C3C2=O)no1 (centres undefined)	GPR151 ag 11 | GPR151 confirm inactive | GPR119 counter inactive
CN1CCN(C(=O)c2cc3ccccc3nc2Cl)CC1	GPR151 ag 8.0 | GPR151 confirm inactive | GPR119 counter inactive
O=P(CCCO)(c1ccccc1)c1ccccc1	GPR151 ag 10.3 | GPR151 confirm inactive | GPR119 counter inactive
Cc1nn(C)c(C)c1-c1nc(NCCO)c2ncn(-c3ccccc3)c2n1	GPR151 ag 5.2 | GPR151 confirm inactive | GPR119 counter inactive
CCCn1nnnc1SCC(=O)Nc1cccc(NC(C)=O)c1	GPR151 ag 5.2 | GPR151 confirm inactive | GPR119 counter inactive
COc1cc(OC)cc(-n2nc(C(=O)N3CCCCCC3)c3ccccc3c2=O)c1	none
CC(C)N(CCNc1nc(NCCCN2CCCC2=O)nc2c1ncn2-c1ccccc1)C(C)C	none
Cc1ccc(CNC(=O)CCCn2c(=S)[nH]c3cc4c(cc3c2=O)OCO4)o1	none
CCCc1ccc(S(=O)(=O)Nc2ccc3c(c2)CC(=O)N3C)cc1	GPR151 ag 4.9 | GPR151 confirm inactive | GPR119 counter inactive
Cc1cc(C)cc(C(=O)O/N=C(\N)c2ccccn2)c1	none
CCc1nc(NN)c2c(n1)-c1ccccc1CC21CCCCC1	none
CCCc1[nH]nc2c1C(c1sccc1C)C(C#N)=C(N)O2 (centres undefined)	none
COC(=O)C1=C(C)NC(=O)C1(NC(=O)c1ccc(OC)c(OC)c1)C(F)(F)F (centres undefined)	GPR151 ag 12.5 | GPR151 confirm inactive | GPR119 counter inactive

Bioassay records deposited in PubChem BioAssay by The Scripps Research Institute Molecular Screening Center.
